These results are taken from PubChem BioAssay AID1347414 (National Center for Advancing Translational Sciences (NCATS), 2020).

Records with an inconclusive call do not appear. Unmarked numbers belong to inactive results. The source made the active and inactive calls. Calls follow the shape of the dose curve; as a rule, active = well fitted inhibition curve with a large enough effect; inconclusive = small, poorly fitted or top-dose-only effect; inactive = no such curve, though single readings can be large or run the other way. Numbered stars: 1 amine (or outer) side, 2 acyl side, 3 side chain; on linkers, the order of the positions; unused ones are H or OH. Bridge positions count the residues as written; N and C are the ends. Square brackets hold non-standard residues; d marks the D form. Peptide text beside a SMILES is read from it. I, II: the chains in the order shown. Actinocin(9to1) = Cc1c2oc3c(C)ccc(C(=O)[*:1])c3nc-2c(C(=O)[*:2])c(N)c1=O; NMeV = CN[C@H](C(=O)O)C(C)C; Sar = CNCC(=O)O
% is scaled to controls: 0 for no effect and ±100 for the full control effect; potency is read from the fitted curve at half-maximal effect.

The assay is described as follows: qHTS to identify inhibitors of the type 1 interferon - major histocompatibility complex class I in skeletal muscle: Secondary screen by immunofluorescence. Also: nearly all actives have a fitted effect of over 70% in size.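 As to activity change, negative = inhibition: digitonin at 100 µM served as the cytotoxic control.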 Particulars: C25cl48 myoblasts, IFN-b induced HLA-ABC immunofluorescence, 24 h; series mostly up to 49.8 µM; activity change, negative = inhibition: at the top concentration. The text has this:
Assay Submitter (PI): Travis B. Kinder Ph.D. & James Inglese Ph.D. Assay Development and Screening Technology Laboratory (ADST) National Center for Advancing Translational Sciences (NCATS), Rockville, MD National Institute of Health (NIH), Bethesda, Maryland Idiopathic inflammatory myopathies, collectively referred to as myositis, are a group of rare autoimmune diseases characterized by skeletal muscle inflammation, weakness, and usually accompanied by systemic pathologies of the skin, lungs, or vasculature. Current immunosuppressive therapies and glucocorticoids are often not curative and are accompanied by harsh side effects, especially in children with juvenile myositis. We initiated a drug repurposing and development program to identify more targeted, less toxic therapeutics to treat myositis. Although its cause is not known, muscle from a subset of patients have an abundance of the inflammatory type 1 interferon (IFN) and a down-stream product major histocompatibility complex class I (MHC class I), which are both thought to contribute to damage and weakness. We conducted quantitative high throughput screening (qHTS) on 6,576 compounds (4,679 unique) through a series of cell-based assays to identify those that inhibit the IFN-stimulated expression of MHC class I in muscle precursor cells (myoblasts). The compound identification and evaluation strategy utilized a primary screen with reporter-tagged MHC class I in genome-engineered myoblasts, ATP content counter screen for viability, HLA-ABC immunofluorescence secondary screen, and HLA-B RT-qPCR tertiary screen. To verify activity of compounds identified by qHTS in HLA-B HiBit reporter cells, compounds were assayed by high throughput HLA-ABC immunofluorescence. Briefly, 216 compounds identified from primary and counter screening as inhibitory with minimal cytotoxicity were dispensed into black/clear bottom […] using acoustic dispensing in an 11-point, 1:3 titration with a high final concentration of 50 uM. Normal immortalized human myoblasts C25cl48 were added to the plates with 4.0 ng/ml human IFN-beta for 24 hours, fixed, stained by immunofluorescence for HLA-ABC protein, nuclei, and cell body, and analyzed by laser scanning cytometry as described by Auld et al., 2006. References: Auld DS, Johnson RL, Zhang Y, Veith H, Jadhav A, Yasgar A, Simeonov A, Zheng W, Martinez ED, Westwick JK, Austin CP, Inglese J. 2006. Fluorescent protein-based cellular assays analyzed by laser-scanning microplate cytometry in 1536-well plate format. Methods Enzymol 414:566-89. doi:10.1016/S0076-6879(06)14029-X
PROTOCOL TABLE (as described by Inglese et al., 2007) SEQUENCE No. (e.g., 1, 2, 3, etc.); […] (e.g., Cells, Incubation, Reagent, etc.); VALUE; DESCRIPTION 0; Compounds; 25 nl; Follow-up compounds dispensed at 25 nl/well with Labcyte Echo 655 acoustic dispenser in triplicate Aurora ChemLib 1536K black/clear bottom, low base, TC 1536-well plates (00019324). Also dispensed 25 nl/well DMSO control, ruxolitinib IFN-b inhibitor control titration, and digitonin cytotoxic control 1a; Cells; 5 uL; Multidrop Combi (Thermo Scientific) to seed 125 cells/well into eight plates in 5 ul/well of iHSKM growth medium (GM) without dexamethasone into columns 1+2. Add metal lids with gas-exchange holes 1b; Cells; 5 uL; Multidrop Combi (Thermo Scientific) to seed 125 cells/well into eight plates in 5 ul/well of iHSKM GM without dexamethasone + 4 ng/ml IFN-b into columns 3 - 48. […]
Regarding `O=c1[nH]c2cc(Cl)ccc2c(O)c1-c1ccc(Oc2ccccc2)cc1`, the “activity change, negative = inhibition” value was -1.08%.

Turning to `COC1CC(C(=O)c2ccc3c(N)ncc(-c4ccc(-c5cnn(C)c5)cc4)c3n2)C1` (stereo not given), the “activity change, negative = inhibition” value is 5.32%.

For the molecule `C#Cc1cccc(Nc2ncnc3cc(OC)c(OCCCCCCC(=O)NO)cc23)c1`, the Potency is 289 nM (active).

`O=C1Nc2ccccc2C1(c1ccc(O)cc1)c1ccc(O)cc1`: the “activity change, negative = inhibition” value is 0.682%.

`CNC(=O)c1cc(Oc2ccc(NC(=O)Nc3cc(C(C)(C)C)nn3-c3ccc4ncccc4c3)c(F)c2)ccn1`: the Potency is 1820 nM (active).

Consider `CCN1CCN(Cc2ccc(NC(=O)Nc3ccc(Oc4cc(NC)ncn4)cc3)cc2C(F)(F)F)CC1`, for which the Potency was 1620 nM (active).

`CC1(C)CC(=O)c2c(C(F)(F)F)nn(-c3ccc(C(N)=O)c(NC4CCC(O)CC4)c3)c2C1` (stereo not given): the Potency is 32.4 nM (active).

Turning to `COc1ccc(F)c(F)c1C(=O)c1cnc(NC2CCN(S(C)(=O)=O)CC2)nc1N`, the Potency is 914 nM (active).

Take `COC(=O)N[C@@H](C)CNc1nccc(-c2cn(C(C)C)nc2-c2cc(Cl)cc(NS(C)(=O)=O)c2F)n1`: the “activity change, negative = inhibition” value is -26.1%.

Turning to `COc1nnc2ccc(N3CCC(c4ccc(OCCN5CCN(C)C(=O)[C@H]5C)cc4)CC3)nn12`, the Potency was 14.5 nM (active).

As for `Cc1cc(Nc2cc(NC(=O)c3c(Cl)cccc3Cl)ccn2)nc(N)n1`, the Potency is 2050 nM (active).

As to `CCN(CC)Cc1ccc2cc(COC(=O)Nc3ccc(C(=O)NO)cc3)ccc2c1`, the Potency is 258 nM (active).

For the molecule `Cc1cc(O)c(-c2ccc([C@@H](C)CN)cc2)c2c1[nH]c(=O)c1sccc12`, the Potency is 18.2 nM (active).

With `C=CC(=O)N1CCc2ccc(-n3c(=O)ccc4cnc5ccc(-c6cnn(C)c6)cc5c43)cc21`, the Potency was 2890 nM (active).

For `CCc1c(O)cc(O)c(C(=O)c2ccc(OCCN3CCOCC3)c(OC)c2)c1CC(=O)N(CCOC)CCOC`, the Potency is 814 nM (active).

For the molecule `CC(=O)c1ccc2c(c1)c1cc(C(C)=O)ccc1n2CCNC(C)C`, the Potency was 647 nM (active).

For `Cc1[nH]nc2ccc(-c3cncc(OC[C@@H](N)Cc4ccccc4)c3)cc12`, the Potency was 726 nM (active).

Turning to `CN(C)C/C=C/C(=O)Nc1ccc(C(=O)N2CCC[C@@H](Nc3ncc(Cl)c(-c4c[nH]c5ccccc45)n3)C2)cc1`, the Potency was 230 nM (active).

Turning to `CC(/C=C/C(=O)NO)=C\[C@@H](C)C(=O)c1ccc(N(C)C)cc1`, the Potency is 204 nM (active).

In the case of `CC(C)(C)c1ccc(S(=O)(=O)/C=C/C#N)cc1`, the Potency is 2290 nM (active).

As for `CC(C)CC(=O)Nc1n[nH]c2c1CN(C(=O)C1CCN(C)CC1)C2(C)C`, the Potency was 230 nM (active).

`N#CCC1(n2cc(-c3ncnc4[nH]ccc34)cn2)CN(C2CCN(C(=O)c3ccnc(C(F)(F)F)c3F)CC2)C1`: the Potency is 1290 nM (active).

Turning to `Cc1c2oc3c(C)ccc(C(=O)N[C@@H]4C(=O)N[C@H](C(C)C)C(=O)N5CCC[C@H]5C(=O)N(C)CC(=O)N(C)[C@@H](C(C)C)C(=O)O[C@@H]4C)c3nc-2c(C(=O)N[C@@H]2C(=O)N[C@H](C(C)C)C(=O)N3CCC[C@H]3C(=O)N(C)CC(=O)N(C)[C@@H](C(C)C)C(=O)O[C@@H]2C)c(N)c1=O` (I: T[dV]P[Sar][NMeV] / II: T[dV]P[Sar][NMeV]; ester I:1-I:C, II:1-II:C; linker I:N-II:N via Actinocin(9to1)), the Potency is 57.6 nM (active).

With `COc1cc(Nc2ncc(F)c(Nc3ccc4c(n3)NC(=O)C(C)(C)O4)n2)cc(OC)c1OC`, the “activity change, negative = inhibition” value was 0.596%.

Consider `O=C(/C=C/C#Cc1cccc(NS(=O)(=O)c2ccccc2)c1)NO`, for which the Potency is 1450 nM (active).

Regarding `CC(C)c1nn(-c2c(Cl)cccc2Cl)c2nc(Cc3ccc(OCCO)cc3)[nH]c(=O)c12`, the Potency is 22.9 nM (active).

`COc1ccc(-c2ccc3ncc4c(c3c2)n(-c2ccc(N3CCNCC3)c(C(F)(F)F)c2)c(=O)n4C)cn1`: the Potency is 258 nM (active).

As for `Fc1cccc(-n2cnc3c(NCc4nc5c(F)c(F)ccc5[nH]4)nc(N4CCOCC4)nc32)c1`, the Potency is 289 nM (active).

Regarding `Cc1oncc1C(=O)Nc1ccc(C(F)(F)F)cc1`, the “activity change, negative = inhibition” value is 10.8%.

As for `O=C1CN2Cc3c(ccc(Cl)c3Cl)N=C2N1`, the “activity change, negative = inhibition” value was 7.02%.

`CC(=O)Nc1ccc([C@H](C)C(=O)Nc2ncc(C(C)C)s2)cc1`: the Potency is 1620 nM (active).

Turning to `NC(=O)c1cnc2[nH]ccc2c1NC1C2CC3C[C@H]1CC(O)(C3)C2` (stereo not given in full), the Potency was 458 nM (active).

Turning to `CCC[C@H](NC(=O)/C(C#N)=C/c1cccc(Br)n1)c1ccccc1`, the Potency is 6470 nM (active).

For the molecule `O=C(/C=C\n1cnc(-c2cc(C(F)(F)F)cc(C(F)(F)F)c2)n1)NNc1cnccn1`, the Potency was 324 nM (active).

On to `CC(C)c1c(-c2ccccc2)nc2c(C#N)c[nH]n2c1=O`, for which the “activity change, negative = inhibition” value was -25.8%.

As for `CC(C)C[C@H](NC(=O)[C@H](Cc1ccccc1)NC(=O)c1cnccn1)B(O)O`, the Potency was 25.7 nM (active).

On to `CC[C@@]1(O)C(=O)OCc2c1cc1n(c2=O)Cc2c-1nc1cc(F)c(C)c3c1c2[C@@H](N)CC3`, for which the Potency is 1290 nM (active).

Turning to `C=C1C(=O)O[C@H]2C[C@H](C)C(/C=C/C(C)=O)=CC[C@H]12`, the Potency is 5760 nM (active).

On to `O=C1NCCc2[nH]c(-c3ccncc3)cc21`, for which the Potency was 2570 nM (active).

For `Cc1ccc2nc(NCCN)c3ncc(C)n3c2c1`, the Potency is 4080 nM (active).
